Source: PubChem BioAssay AID2685 (National Center for Advancing Translational Sciences (NCATS), 2010)
The whole screen tested about 320,000 compounds, of which about 2,100 (0.66%) were called active. Not shown: some 53% with an inconclusive outcome. The call rests on the fitted dose curve; in most records, active means well fitted inhibition curve with a large enough effect in the signal ratio, with a control signal flat (not every such curve was filed as active); inconclusive means small, poorly fitted or top-dose-only effect, or effect the other way, or a change in a side signal; inactive means flat fitted curve, though single readings scatter; the % refers to the signal ratio. The entries come from a sample that favours actives as a whole.

experiment: qHTS Assay for Lipid Storage Modulators in Drosophila S3 Cells; conditions: BODIPY lipid droplet fluorescence, 18-24 h, cells fed with added oleic acid; cell number change: measured here: cell count max response; series mostly up to 46.1 µM; lipid storage change, negative = inhibition: at the top concentration;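 on cell number change: cells counted by Cell Tracker Red CMTPX staining in the red channel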; on lipid storage change, negative = inhibition: on the % scale 0 is the no-effect control and ±100 the full control effect
Summary of the method: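 Drosophila S3 cells got compounds at several concentrations plus oleic acid (400 uM solution). Laser-scanning cytometry with 488 nm excitation read lipid droplets at 500-530 nm and cells at 575-640 nm. Percent activity was relative to 20 uM Triacsin C.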
Potency means the concentration at half of the fitted maximal effect.

| SMILES | outcome | lipid storage change, negative = inhibition | cell number change [%] | Potency |
| --- | --- | --- | --- | --- |
| COc1cccc(-c2ncc3ccccc3c2COC(=O)c2ccc(Br)cc2)c1 | inactive | – | 2.33 | – |
| Cc1ccccc1/C=C/c1cc[n+](C)cc1 | – | 5.44% (inactive) | – | – |
| CCc1nnc(NS(=O)(=O)c2ccc(NC(=O)c3ccco3)cc2)s1 | – | -9.02% (inactive) | -17.4 | – |
| COc1ccc(OC)c(CN2CCN(C(=O)CNC(=O)c3ccc(C(C)(C)C)cc3)CC2)c1 | – | – | -27.4 | 1.46 µM (active) |
| O=C(CN1C(=O)CCS(=O)(=O)c2ccccc21)Nc1ccc2c(c1)OCCO2 | – | 4.62% (inactive) | -1.7 | – |
| CCN(CC)S(=O)(=O)c1cccc(C(=O)NC2=NCCS2)c1 | – | -13.9% (inactive) | -2.91 | – |
| O=C(CCN1CCN(C(=O)c2ccccc2)CC1)c1ccc(Br)cc1 | inactive | – | 16 | – |
| Cc1cc(NC(=O)c2ccc(S(=O)(=O)N3CCOCC3)cc2)nc2c1c(=O)oc1ccccc12 | – | -20.6% (inactive) | -0.276 | – |
| O=C(Nc1cccc(Cl)c1)c1ccc2c(=O)n3c(nc2c1)CCCCC3 | – | 16% (inactive) | -6.1 | – |
| O=C(N[C@@H](Cc1ccccc1)C(=O)OCc1ccccc1)c1nc[nH]c1C(=O)NC(c1ccccc1)c1ccccc1 | – | 3.83% (inactive) | 11.4 | – |
| O=c1c2ccccc2nc(SCc2nc3ccccc3s2)n1CCCO | inactive | – | -14.5 | – |
| O=C(O)CCC(=O)Nc1nnc(C(F)(F)F)s1 | – | – | -2.24 | 29.1 µM (active) |
| COc1cccc(C(=O)Nc2nnc(S(=O)(=O)N(C)Cc3ccc(F)cc3)s2)c1 | – | – | -17.9 | 29.1 µM (active) |
| Cc1c(Br)cc(C(=O)NC2CCCCC2)c(C)c1C | – | -4.38% (inactive) | -1.86 | – |
| CCc1ccc(CNC(=O)C2CCN(S(=O)(=O)N3CCC4(CC3)OCCO4)CC2)cc1 | – | 2.59% (inactive) | 0.101 | – |
| Cc1ccc(C(=O)OCC(=O)NCCC2=CCCCC2)cc1N | inactive | – | – | – |
| CCC(C)(C)NC(=O)CN(C(=O)c1snc(C(N)=O)c1N)c1ccc2c(c1)OCCO2 | inactive | – | 19.8 | – |
| O=C(CCN1C(=O)/C(=C/c2cccs2)SC1=S)Nc1cccc(C(=O)O)c1 | – | – | -17.1 | 0.164 µM (active) |
| O=C(NC(C(=O)c1ccccc1)n1cnccc1=O)c1ccccc1 (centres undefined) | – | -5.22% (inactive) | -10.1 | – |
| COc1ccc(C(=O)N2CCc3cc(OC)c(OC)cc3C2)cc1OC | – | 2.92% (inactive) | -23.8 | – |
| COc1ccc(-n2c(/C=C(\C)O)nc(=O)c3c(C)cc(C)nc32)cc1 | inactive | – | – | – |
| COc1cc(NC(=O)c2ccccc2)ccc1NC(=O)c1cc2ccccc2o1 | – | -2.66% (inactive) | -16.3 | – |
| CC12CCC(=O)N1C(C(=O)NNC(=O)c1ccc(Cl)cc1)CS2 (centres undefined) | – | -23.9% (inactive) | 25.5 | – |
| CN(C)c1ccc(/C=C2\SC(=O)N(CC(O)Cn3c4ccccc4c4ccccc43)C2=O)cc1 (centres undefined) | – | 1.45% (inactive) | 1.42 | – |
| O=C(O)c1cc2[nH]c3c(c2cc1Cl)CCCC3 | – | – | -7.3 | 4.11 µM (active) |

| SMILES | outcome | lipid storage change, negative = inhibition | cell number change [%] | Potency |
| --- | --- | --- | --- | --- |
| O=C(COC(=O)c1ccc([N+](=O)[O-])o1)Nc1nc2ccccc2s1 | – | -1.77% (inactive) | -3.3 | – |
| O=S(=O)(c1ccc2ccccc2c1)N1CCCCCC1 | – | -25% (inactive) | 0.283 | – |
| COC(=O)c1cccc(-c2ccc(/C=N/N3C(=O)C4C5C=CC(C6CC56)C4C3=O)o2)c1 (centres undefined) | – | -10.1% (inactive) | -7.37 | – |
| Cc1ccccc1NC(=O)c1c(C)cc(=O)oc1C | inactive | – | – | – |
| CN(C)CC(C)(C)CNS(=O)(=O)c1ccc(Cl)c(Cl)c1 | – | – | -9.4 | 23.1 µM (active) |
| COc1ccc2c(c1)c1nnc(SCC(=O)NC3CC3)nc1n2C | – | – | -8.55 | 1.46 µM (active) |
| CC(C)n1cnc2c(Nc3cccc(Cl)c3)nc(NCCCO)nc21 | – | -22.1% (inactive) | 1.01 | – |
| Cc1cc(C)c(NC(=O)c2cc(C(=O)O)ccc2C(=O)O)c([N+](=O)[O-])c1 | – | 2.67% (inactive) | 2.4 | – |
| O=C(COC(=O)c1cccc(S(=O)(=O)N2CCc3ccccc32)c1)Nc1ncc(C(F)(F)F)cc1Cl | – | -12.9% (inactive) | -1.02 | – |
| CCCCN1C(=O)NC(NC(=O)C2CC2)(C(F)(F)F)C1=O (centres undefined) | – | 0.363% (inactive) | 15 | – |
| Oc1cccc(/C=N/Nc2ccc(Cl)nn2)c1 | – | 9.73% (inactive) | 0.54 | – |
| Nn1c(SCC(=O)NC2CCCCC2)nnc1-c1ccc(Cl)cc1 | – | -4.17% (inactive) | 17.9 | – |
| O=C(COc1cccc(-n2cnnn2)c1)Nc1ccccc1 | – | -13.1% (inactive) | -12.3 | – |
| COc1cccc(N2CCN(C(C)C(=O)NC34CC5CC(CC(C5)C3)C4)CC2)c1 (centres undefined) | – | – | -27.6 | 1.3 µM (active) |
| CC1CCCCN1S(=O)(=O)c1ccc2c(c1)CCN2C(=O)C1CCC1 (centres undefined) | – | -6.29% (inactive) | 0.0968 | – |
| Cc1cccc(NC(=O)CCN2CCCCC2)c1 | – | 10.7% (inactive) | 8.73 | – |
| O=C(CCN1CCN(CCO)CC1)Nc1ccc(Br)cc1 | – | -8.8% (inactive) | 0.964 | – |
| CCC(C)c1ccc(S(=O)(=O)N2CCN3CCCC3C2)cc1 (centres undefined) | inactive | – | -6.32 | – |
| COc1cccc(-c2nc(-c3ccccn3)no2)c1 | inactive | – | -6.27 | – |
| Cc1ccc(S(=O)(=O)N2CCC(C(=O)N[C@@H](C)C(=O)NCCc3ccccc3)CC2)cc1 | – | 11.5% (inactive) | 4.36 | – |
| CC(=O)NCCn1c(SCC#N)nc2ccccc2c1=O | – | 23.8% (inactive) | 8.06 | – |
| C/C=C(\CS(=O)(=O)c1ccccc1)S(=O)(=O)c1ccccc1 | – | – | -14.9 | 5.17 µM (active) |
| Cc1ccc(S(=O)(=O)CCN2CCN(c3ccccn3)CC2)cc1 | inactive | – | 3.2 | – |
| Cc1ccc(OCC(=O)NNC(=S)NC(=O)c2ccc(Br)o2)c(C)c1 | – | 19.1% (inactive) | 7.54 | – |
